# PubChem BioAssay (NCATS)
# Where “and” joins values, the source holds several entries; their conditions need not be identical. Identical values can stand only once. Records with an inconclusive call do not appear. Entries that show only a call come without a potency. Unmarked numbers belong to inactive results. Calls of active or inactive are those of the source. Calls come from the whole dose curve; as a rule, active = well fitted curve in the direction sought with a large enough effect; inconclusive = small, poorly fitted or top-dose-only effect, or another doubt; inactive = no such curve, though single readings can be large; an effect the other way counts as inactive or inconclusive. Where a SMILES comes first, the peptide text is derived from it. Bridges are numbered along the chain shown (N, C = ends). [ ]: non-standard residue; d: D form. NMeY = CN[CH](Cc1ccc(O)cc1)C(=O)O
# Columns and labels:
# [1] = Primary qHTS for inhibitors of nuclear receptor binding SET domain protein 2 (NSD2) in an isogenic RCH-ACV NSD2 p.E1099K mutant (9B) (AID 1645876); note: nearly all actives have a fitted effect of over 70% in size; note: potency is the fitted concentration of half-maximal effect
# [2] = Primary qHTS for inhibitors of nuclear receptor binding SET domain protein 2 (NSD2) in an RCH-ACV wild type WT cells (2C) (AID 1645877); note: nearly all actives have a fitted effect of over 70% in size; note: potency is the fitted concentration of half-maximal effect
# [3] = molecular target: Glutathione peroxidase 1 (Homo sapiens) (UniProt P07203); experiment: Primary qHTS Assay for Inhibitors of Recombinant Selenoprotein Glutathione Peroxidase 1 (GPX1) (AID 1845191); note: nearly all actives have a fitted effect of over 65% in size
# Sequence of Glutathione peroxidase 1 (Homo sapiens) (P07203 whole entry, looked up): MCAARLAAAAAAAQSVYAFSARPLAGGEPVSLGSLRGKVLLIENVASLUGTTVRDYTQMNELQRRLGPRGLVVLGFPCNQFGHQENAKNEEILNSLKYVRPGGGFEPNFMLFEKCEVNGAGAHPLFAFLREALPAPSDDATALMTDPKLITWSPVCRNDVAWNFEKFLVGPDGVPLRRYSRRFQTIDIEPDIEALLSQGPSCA
# Procedure, shortened: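 Recombinant GPX1 (10 nM final) was preincubated with compound for 30 min at room temperature, then reacted with 1 mM GSH, 0.5 mM CHP, 0.5 mM NADPH and 100 nM glutathione reductase; NADPH fluorescence (340/450 nm) was read at 0 and 15 min.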
compound,measurement,setting,value
O=C1NC2CCc3nc4ccccc4c(=O)n3C2=Nc2ccccc21 (stereo not drawn),Potency,[1],inactive
same,Potency,[2],inactive
same,Potency,[3],inactive
C=CC(=O)N1CCN(C(=O)CNc2cc(I)c(Cl)cc2O)CC1,Potency,[1],5.15 µM (active)
same,Potency,[2],5.15 µM (active)
same,Potency,[3],inactive
CC1=CC(=O)CC(C)(CO)C1(O)/C=C/C(C)O[C@@H]1O[C@H](CO)[C@@H](O)[C@H](O)[C@H]1O (stereo partly drawn),Potency,[1],inactive
same,Potency,[2],inactive
same,Potency,[3],inactive
O=C(/C=C/c1ccc(O)cc1)OC1[C@H](O)CC(O)(C(=O)O)C[C@H]1O (stereo partly drawn),Potency,[1],inactive
same,Potency,[2],inactive
same,Potency,[3],inactive
CC/C=C\CCO[C@@H]1O[C@H](CO[C@@H]2OC[C@H](O)[C@H](O)[C@H]2O)[C@@H](O)[C@H](O)[C@H]1O,Potency,[1],inactive
same,Potency,[2],inactive
same,Potency,[3],inactive
COc1ncc(Nc2ncc([C@@H](C)N3CCN(S(C)(=O)=O)CC3)cc2-c2nc(C)nc(N)n2)cc1F,Potency,[1],0.0052 µM (active)
same,Potency,[2],0.0205 µM (active)
same,Potency,[3],inactive
CC(C)CC(=O)OC1OC=C(CO[C@@H]2O[C@H](CO)[C@@H](O)[C@H](O)[C@H]2O)C2CC(O)C(O)(CO)C12 (stereo partly drawn),Potency,[1],inactive
same,Potency,[2],inactive
same,Potency,[3],inactive
CCOc1ccc2nc(SCCN3CCOCC3)[nH]c2c1,Potency,[1],inactive
same,Potency,[2],inactive
same,Potency,[3],inactive
CC(C)(O)/C=C/CC(C)(O)C1C(O)CC2(C)C3CCC4C(C)(C)C(=O)CCC4(C)C3CCC12C (stereo not drawn),Potency,[1],inactive
same,Potency,[2],inactive
same,Potency,[3],inactive
CC(=O)OC1C(c2ccccc2)CCC(c2ccccc2)C1OC(C)=O (stereo not drawn),Potency,[1],inactive
same,Potency,[2],inactive
same,Potency,[3],inactive
COC(=O)/C=C/C12COC(C)(C)C1C(O)C(OC(C)=O)C1(C)C2CCC2(C)C(c3ccoc3)OC(=O)C3OC321 (stereo not drawn),Potency,[1],inactive
same,Potency,[2],inactive
same,Potency,[3],inactive
C=C1CC[C@@H]2[C@@](C)(CO[C@@H]3O[C@H](CO)C(O)[C@H](O)C3O)[C@H](O)CC[C@@]2(C)[C@@H]1CC/C(C)=C/CO (stereo partly drawn),"activity change, negative = viability loss",[1],3.18% [at 9.23 µM]
same,"activity change, negative = cell killing",[2],-1.61% [at 9.23 µM]
same,Potency,[3],inactive
Nc1nc2c(ncn2[C@@H]2O[C@H](CO)[C@@H](O)[C@H]2O)c(=O)[nH]1,Potency,[1],inactive
same,Potency,[2],inactive
same,Potency,[3],inactive
C/C=C(\C)C(=O)O[C@H]1[C@@H](O[C@]2(COC(=O)CC(C)C)O[C@H](COC(=O)C(C)CC)[C@@H](OC(C)=O)[C@@H]2O)O[C@H](COC(C)=O)[C@@H](O)[C@@H]1O (stereo partly drawn),Potency,[1],inactive
same,Potency,[2],inactive
same,Potency,[3],inactive
CCCC(=O)NCCc1csc(-c2ccc(Cl)cc2)n1,Potency,[1],12.9 µM (active)
same,Potency,[2],18.3 µM (active)
same,Potency,[3],inactive
C/C=C1\[C@H](O[C@@H]2O[C@H](CO)[C@@H](O)[C@H](O)[C@H]2O)OC=C(C(=O)OC)[C@H]1CC(=O)O,Potency,[1],inactive
same,Potency,[2],inactive
same,Potency,[3],inactive
COC1CC(O[C@H]2CC[C@@]3(C)C(CCC4C3[C@H](OC(C)=O)[C@@H](OC(=O)/C=C/c3ccccc3)[C@]3(C)C(C(C)=O)CC[C@]43O)C2)OC(C)C1OC1CC(OC)C(OC2CC(OC)C(OC3OC(C)C(OC4OC(CO)C(O)C(O)C4O)C(OC)C3O)C(C)O2)C(C)O1 (stereo partly drawn),"activity change, negative = viability loss",[1],-23.3% [at 9.23 µM]
same,"activity change, negative = cell killing",[2],-29.1% [at 9.23 µM]
same,outcome,[3],inactive [at 9.52 µM]
C[C@@H]1CC[C@]2(C(=O)O)CC[C@]3(C)C(=CCC4[C@@]5(C)CC[C@H](O)C(C)(C)C5C(O)C[C@]43C)[C@@H]2[C@]1(C)O (stereo partly drawn),Potency,[1],inactive
same,Potency,[2],inactive
same,Potency,[3],inactive
C/C1=C\CCC(C)CCO[C@@H]2O[C@H](CO[C@@H]3OC[C@H](O)[C@H](O)[C@H]3OC1=O)[C@@H](O)[C@H](O)[C@H]2O (stereo partly drawn),Potency,[1],inactive
same,Potency,[2],inactive
same,Potency,[3],inactive
C=CCC1=C[C@]2(OC)[C@H](C)[C@@H](c3ccc(O)c(OC)c3)O[C@]2(OC)CC1=O,Potency,[1],inactive
same,Potency,[2],inactive
same,Potency,[3],inactive
C/C=C/C=C/[C@@H]1O[C@](O)([C@H](CC)C(=O)NC/C=C/C=C(\C)[C@@H](OC)[C@@H](C)C2OC(/C=C/C=C/C=C(\C)C(=O)c3c(O)cc[nH]c3=O)[C@H](O)[C@@H]2O)[C@H](O)[C@H](O)C1(C)C (stereo partly drawn),Potency,[1],inactive
same,Potency,[2],inactive
same,Potency,[3],inactive
CC(C(O)/C=C/C(C)(C)O)C1CCC2(C)C3C(=O)C=C4C(CCC(O)C4(C)C)C3(C)CCC12C (stereo not drawn),Potency,[1],inactive
same,Potency,[2],inactive
same,Potency,[3],inactive
CC1CCC2(C(=O)O)CCC3(C)C(=CCC4C5(C)CCC(OC(=O)/C=C/c6ccccc6)C(C)(C)C5CCC43C)C2C1C (stereo not drawn),Potency,[1],inactive
same,Potency,[2],inactive
same,Potency,[3],inactive
C=C(C)C(=O)O[C@H]1C[C@@](C)(O)C(=O)CC(O)/C(C)=C\[C@H]2OC(=O)C(=C)[C@H]12 (stereo partly drawn),Potency,[1],4.01 µM (active)
same,Potency,[2],1.27 µM (active)
same,Potency,[3],inactive
C[C@@H]1CC[C@@]2(OC1)O[C@H]1C[C@H]3[C@@H]4CC=C5C[C@@H](O)CC[C@]5(C)[C@H]4CC[C@]3(C)[C@H]1[C@@H]2C,Potency,[1],inactive
same,Potency,[2],inactive
same,Potency,[3],inactive
CC(C)C(=O)OC[C@H]1O[C@H](O[C@H]2O[C@H](CO)[C@@H](O)[C@H](O)[C@H]2O)[C@H](O)[C@@H](O)[C@@H]1O,Potency,[1],inactive
same,Potency,[2],inactive
same,Potency,[3],inactive
CC(O)/C=C/C1(O)C(C)C(O[C@@H]2O[C@H](CO)[C@@H](O)[C@H](O)[C@H]2O)C(O)CC1(C)C (stereo partly drawn),Potency,[1],inactive
same,Potency,[2],inactive
same,Potency,[3],inactive
CC1(C)CCC[C@@]2(C)C1[C@H](OC(=O)/C=C/C=C/C(=O)O)C=C1COC(=O)[C@@]12O (stereo partly drawn),Potency,[1],inactive
same,Potency,[2],inactive
same,Potency,[3],inactive
CC1OC(OC2CCC3(C)C(CCC4(C)C3CC=C3C5CC(C)(C)CCC5(C(=O)OC5OC(CO)C(O)C(O)C5O)CCC34C(=O)O)C2(C)C)C(O)C(O)C1O (stereo not drawn),Potency,[1],inactive
same,Potency,[2],inactive
same,Potency,[3],inactive
CC[C@]12C=CCN3CC[C@@]4(c5cc([C@@]6(C(=O)OC)C[C@H]7C[C@@H](C(C)(F)F)CN(Cc8c6[nH]c6ccccc86)C7)c(OC)cc5N(C)[C@H]4[C@@](O)(C(=O)OC)[C@@H]1OC(C)=O)[C@@H]32,Potency,[1],0.139 µM (active)
same,Potency,[2],0.0879 µM (active)
same,Potency,[3],inactive
C=C(C(=O)OC)C1C(O)CC2(C)C(=O)CCC(O)(CO)C2C1O (stereo not drawn),Potency,[1],inactive
same,Potency,[2],inactive
same,Potency,[3],inactive
COc1cc2c(cc1OC)[C@@H]1[C@H](O)[C@@H](OC)C=C3CCN(C2)[C@H]31,Potency,[1],4.5 µM (active)
same,Potency,[2],4.5 µM (active)
same,Potency,[3],inactive
C[C@H](NC(c1cccc2[nH]c(=O)c(=O)[nH]c12)P(=O)(O)O)c1ccc(Br)cc1 (stereo partly drawn),Potency,[1],inactive
same,Potency,[2],inactive
same,Potency,[3],inactive
C=CC(C)(CC/C=C(\C)C(=O)OC)OC1OC(COC(=O)CC(C)(O)CC(=O)O)C(OC2OC(CO)C(O)C(O)C2O)C(O)C1O (stereo not drawn),Potency,[1],inactive
same,Potency,[2],inactive
same,Potency,[3],inactive
COc1cc2c(cc1OC)CC(=O)N(CCCNC[C@H]1Cc3cc(OC)c(OC)cc31)CC2,Potency,[1],inactive
same,Potency,[2],inactive
same,Potency,[3],inactive
COC(=O)c1cc(OC)cc(OC)c1C(=O)c1c(OC)cc2c(c1O)C1CCCC(C)(O2)O1 (stereo not drawn),Potency,[1],inactive
same,Potency,[2],inactive
same,Potency,[3],inactive
C[C@]1(CO)CCC[C@]2(C)C3=C(CCC12)COC3 (stereo partly drawn),Potency,[1],inactive
same,Potency,[2],inactive
same,Potency,[3],inactive
COC(=O)C1=COC(OC2OC(CO)C(O)C(O)C2O)C2C1C=CC2(O)CO (stereo not drawn),Potency,[1],inactive
same,Potency,[2],inactive
same,Potency,[3],inactive
CCC(C)C1NC(=O)C2CCCN2C(=O)C(NC(C)=O)C(C)OC(=O)C(Cc2ccc(OC)cc2)N(C)C(=O)C2CCCN2C(=O)C(C(C)C)NC1=O (stereo not drawn) (Ac-TPIVP[NMeY](Me); ester 1-C; configuration not given here),Potency,[1],inactive
same,Potency,[2],inactive
same,Potency,[3],inactive
Cc1c(NC(=O)c2cc(C(N)=O)nc3cc(F)ccc23)c(C(F)(F)F)nn1Cc1ccc(C#N)cc1,Potency,[1],inactive
same,Potency,[2],inactive
same,Potency,[3],inactive
O=C(CO)[C@@H](O)[C@H](O[C@@H]1O[C@H](CO)[C@H](O)[C@H](O)[C@H]1O)[C@H](O)CO,Potency,[1],inactive
same,Potency,[2],inactive
same,Potency,[3],inactive
NC1CCCCN(c2c(F)cc3c(=O)c(C(=O)O)cn(C4CC4)c3c2Cl)C1 (stereo not drawn),Potency,[1],inactive
same,Potency,[2],inactive
same,Potency,[3],inactive
COC(=O)C1=CO[C@@H](O[C@@H]2O[C@H](CO)[C@@H](O)[C@H](O)[C@H]2O)[C@H]2[C@@H]1C=C[C@@]21C=C([C@H](C)O)C(=O)O1,Potency,[1],inactive
same,Potency,[2],inactive
same,Potency,[3],inactive
O=C(OC[C@H]1O[C@H](O[C@]2(CO)O[C@H](CO)[C@@H](O)[C@@H]2O)[C@H](O)[C@@H](O)[C@@H]1O)c1ccccc1,Potency,[1],inactive
same,Potency,[2],inactive
same,Potency,[3],inactive
C=C1C(=O)O[C@@H]2[C@H]1CCC(C)=C1CCC(=O)O[C@]12C,Potency,[1],9.16 µM (active)
same,Potency,[2],4.09 µM (active)
same,Potency,[3],inactive
C=C1CCCC2(C)CC3(OC)OC(=O)C(C)=C3CC12 (stereo not drawn),Potency,[1],inactive
same,Potency,[2],inactive
same,Potency,[3],inactive
CC1OC(OC2C(C)OC(OC3C(OC(=O)C45CCC(C)(C)CC4C4=CCC6C7(C)CCC(OC8OC(C(=O)O)C(O)C(O)C8OC8OC(CO)C(O)C(OC9OC(C)C(O)C(O)C9O)C8O)C(C)(CO)C7CCC6(C)C4(C)CC5)OC(CO)C(O)C3O)C(O)C2O)C(O)C(O)C1O (stereo not drawn),"activity change, negative = viability loss",[1],2.43% [at 9.23 µM]
same,"activity change, negative = cell killing",[2],3.53% [at 9.23 µM]
same,"activity, negative = inhibition",[3],-14% [at 9.52 µM]
COCC1OC(OC(C)(C)C2CCC3(C)C=C(C4CCC5C4(C)CC(O)C4OC(C(C)(C)OC6OC(CO)C(O)C(O)C6NC(C)=O)CCC45C)CCC3O2)C(NC(C)=O)C(O)C1O (stereo not drawn),"activity change, negative = viability loss",[1],1.46% [at 9.23 µM]
same,outcome,[2],inactive [at 9.23 µM]
same,Potency,[3],inactive
O=C(c1ccc(/C=C/c2n[nH]c3ccccc23)cc1)N1CCNCC1,Potency,[1],649 nM (active) and 2.63 µM (active)
same,Potency,[2],515 nM (active) and 1.86 µM (active)
same,Potency,[3],inactive
CC1=C(CCC(C)CC(=O)O)[C@@]2(C)CCCC(C)(C)C2CC1=O (stereo partly drawn),Potency,[1],inactive
same,Potency,[2],inactive
same,Potency,[3],inactive
CC(C)CCC[C@@H](C)[C@H]1CC[C@H]2[C@@H]3CC(=O)[C@H]4C[C@@H](O)CC[C@]4(C)[C@H]3CC[C@]12C,Potency,[1],inactive
same,Potency,[2],inactive
same,Potency,[3],inactive
